# Laboratory results published in PubChem BioAssay (EPA / NIEHS).
# A structure can be active in one record and inactive in another. The source made the active and inactive calls. Rule for the calls: active = hit-call score of the fitted dose curve at least 0.9, where 1 is the maximum; inactive = score below 0.9.
# Legend:
# [1] = ATG_DR4_LXR_CIS: Attagene CIS-FACTORIAL HepG2 Assay for human Liver X Receptor (LXR), DR4 submotif (AID 2282929); settings: HepG2 Attagene DR4 cis-reporter, mRNA transcription; AC50: actives raise or lower the signal unless noted; outcome: actives raise or lower the signal unless noted
# Method in brief: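 Measures endogenous transcription factor activity via a DR4-driven reporter transcript in human HepG2 cells. Compounds incubated 24 h; mRNA quantified by RT-PCR and capillary electrophoresis, analysed as gain or loss of signal versus DMSO.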
# [2] = target: Aryl hydrocarbon receptor (Homo sapiens) (UniProt P35869); assay: ATG_Ahr_CIS: Attagene CIS-FACTORIAL HepG2 Assay for human Aryl Hydrocarbon Receptor (Ahr) (AID 2282930); settings: HepG2 AhR cis-factorial reporter transcription; actives raise or lower the signal
# Method in brief: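 Transient MRTU transfection of HepG2 → 24 h compound exposure → total RNA, oligo(dT) RT → PCR, 6-FAM extension, HpaI cut → CE fluorescence. DMSO = baseline; bidirectional curve fit.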
# [3] = ATG_AP_1_CIS: Attagene CIS-FACTORIAL HepG2 Assay for human Activator Protein 1 (AP-1) (AID 2282931); settings: HepG2 Attagene cis-factorial AP-1 reporter mRNA; actives raise or lower the signal
# Method in brief: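 Bidirectional concentration-response fitting against DMSO controls. Underlying signal: reporter mRNA from cis-promoter constructs in transiently transfected HepG2, measured after 24 h by RT-PCR and capillary electrophoresis.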
# [4] = ATG_AP_2_CIS: Attagene CIS-FACTORIAL HepG2 Assay for human Activator Protein 2 (AP-2) (AID 2282932); settings: HepG2 AP-2 cis-reporter, Attagene transcription factor profiling; AC50: actives raise or lower the signal unless noted; outcome: actives raise or lower the signal unless noted
# Method in brief: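 Endogenous transcription factor activity is reported through transfected multiplex reporter constructs in HepG2, after 24 h of compound exposure. Transcripts were quantified by RT-PCR and capillary electrophoresis of fluorescent fragments. Bidirectional fit against DMSO.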
# [5] = ATG_BRE_CIS: Attagene CIS-FACTORIAL HepG2 Assay for human Bone Morphogenetic Protein (BMP) Response Element (BRE) (AID 2282933); settings: HepG2 BMP response element reporter, Attagene transcription factor profiling; actives raise or lower the signal
# Method in brief: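 Multiplexed cis-reporter assay, HepG2, 24 h exposure. mRNA from reporter units quantified via RT-PCR/CE; DMSO baseline; bidirectional curve fit.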
# [6] = target: Retinoic acid receptor alpha (Homo sapiens) (UniProt P10276); assay: ATG_DR5_RAR_CIS: Attagene CIS-FACTORIAL HepG2 Assay for human Retinoic Acid Receptor Alpha (RARE), DR5 submotif (AID 2282934); settings: HepG2 Attagene cis-factorial RARE DR5 reporter, mRNA; actives raise or lower the signal
# Method in brief: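 Transient MRTU transfection of HepG2; 24 h compound treatment; TriZol RNA, oligo(dT) RT, PCR, FAM labelling, capillary electrophoresis. Bidirectional fit vs DMSO. Endogenous TF activity at DR5 RARE.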
# [7] = target: Transcription factor E2F1 (Homo sapiens) (UniProt Q01094); assay: ATG_E2F_CIS: Attagene CIS-FACTORIAL HepG2 Assay for human E2F Transcription Factor 1 (AID 2282935); settings: HepG2 Attagene cis-reporter, E2F reporter RNA transcripts; actives raise or lower the signal
# Method in brief: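 Gain or loss of reporter transcript, fitted against DMSO, reflects E2F1-driven transcription. Transiently transfected HepG2 dosed 24 h before RNA isolation. Quantified by fluorescent RT-PCR products separated by capillary electrophoresis.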
# [8] = ATG_E_Box_CIS: Attagene CIS-FACTORIAL HepG2 Assay for human Enhancer Box (E-box) (AID 2282936); settings: HepG2 E-box cis-reporter transcription, actives raise or lower the signal
# Method in brief: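 E-box-driven reporter transcripts measured in transiently transfected HepG2 after 24 h exposure: RNA reverse-transcribed, PCR-amplified, fluorescently labelled, digested and resolved by capillary electrophoresis. Gain or loss relative to DMSO.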
# [9] = ATG_M_61_CIS: Attagene CIS-FACTORIAL HepG2 Assay for M61 Transcription Factor (Internal Marker) (AID 2282937); settings: HepG2 Attagene CIS-FACTORIAL M61 internal marker reporter; actives raise or lower the signal
# Method in brief: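 Fluorescence from labelled cDNA fragments, separated by capillary electrophoresis, quantifies reporter induction. HepG2 cells bearing transiently transfected cis-promoter MRTUs were incubated with test chemical for 24 h; DMSO defined baseline for gain/loss fitting.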
# [10] = ATG_EGR_CIS: Attagene CIS-FACTORIAL HepG2 Assay for human Early Growth Response 1 (EGR1) (AID 2282938); settings: HepG2 Attagene CIS-FACTORIAL EGR reporter mRNA; actives raise or lower the signal
# Method in brief: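 Cell-based multiplex transcription assay: HepG2 carrying transfected cis-element reporter units, 24 h chemical treatment. Fluorescence from capillary electrophoresis of RT-PCR products gives mRNA levels; fitting is bidirectional relative to DMSO.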
# [11] = ATG_M_19_CIS: Attagene CIS-FACTORIAL HepG2 Assay for M19 Transcription Factor (Internal Marker) (AID 2282939); settings: HepG2 Attagene CIS-FACTORIAL M19 internal marker reporter; actives raise or lower the signal
# Method in brief: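 Signals come from fluorescence of labelled reporter-specific PCR fragments resolved by capillary electrophoresis, following 24 h treatment of HepG2 cells transfected with cis-promoter reporter units; activity was fitted in both directions relative to DMSO.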
# [12] = ATG_ERE_CIS: Attagene CIS-FACTORIAL HepG2 Assay for Estrogen Response Element (ERE) (AID 2282940); settings: HepG2 ERE cis-reporter, Attagene RNA transcript; actives raise or lower the signal
# Method in brief: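 Fluorescence of capillary-separated, FAM-labelled reporter cDNA fragments indicates reporter mRNA levels in HepG2 cells exposed to chemicals for 24 h. Transient transfection with cis-regulated units; data fitted in both directions against DMSO.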
# [13] = ATG_Ets_CIS: Attagene CIS-FACTORIAL HepG2 Assay for human Erythroblast Transformation Specific (ETS) (AID 2282941); settings: HepG2 ETS cis-reporter transcription; AC50: actives raise or lower the signal unless noted; outcome: actives raise or lower the signal unless noted
# Method in brief: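 Bidirectional fit versus DMSO of reporter mRNA signal, detected by RT-PCR and capillary electrophoresis in HepG2 cells transiently transfected with cis-element reporters and dosed 24 h.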
# [14] = target: Hepatocyte nuclear factor 3-beta (Homo sapiens) (UniProt Q9Y261); assay: ATG_FoxA2_CIS: Attagene CIS-FACTORIAL HepG2 Assay for human Forkhead box A2 (FOXA2) (AID 2282942); settings: HepG2 cis-reporter transcription factor activity, 24 h; actives raise or lower the signal
# Method in brief: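 In transiently transfected human HepG2 cells, promoter-driven reporter mRNA levels after 24 h chemical exposure are determined via RT-PCR with capillary electrophoresis. DMSO serves as baseline for bidirectional fitting.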
# [15] = ATG_FoxO_CIS: Attagene CIS-FACTORIAL HepG2 Assay for human Forkhead box O (FoxO) (AID 2282943); settings: HepG2 Attagene cis-reporter, FoxO element, mRNA; actives raise or lower the signal
# Method in brief: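 HepG2, transient MRTU transfection (cis element, endogenous TFs). Dose 24 h. TriZol RNA → oligo(dT) RT → PCR → 6-FAM primer extension → HpaI cut → CE. Gain/loss vs DMSO.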
# [16] = ATG_GATA_CIS: Attagene CIS-FACTORIAL HepG2 Assay for human GATA Binding Protein (AID 2282944); settings: HepG2 GATA cis-element reporter, Attagene multiplex mRNA; actives raise or lower the signal
# Method in brief: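 After transfecting HepG2 cells with multiple cis-regulated reporter units, chemicals are dosed for 24 h; isolated RNA undergoes RT-PCR and fluorescent labeling before capillary electrophoresis, with activity expressed against DMSO.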
# [17] = ATG_GLI_CIS: Attagene CIS-FACTORIAL HepG2 Assay for human Zinc Finger Protein GLI1 (AID 2282945); settings: HepG2, Attagene cis-factorial reporter mRNA, GLI element; actives raise or lower the signal
# Method in brief: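 Bidirectional curve fits relative to DMSO, using reporter mRNA levels from RT-PCR plus capillary electrophoresis. Cells were HepG2 transiently carrying cis-regulated reporter constructs, harvested 24 h after dosing.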
# [18] = target: Bile acid receptor (Homo sapiens) (UniProt Q96RI1); assay: ATG_IR1_CIS: Attagene CIS-FACTORIAL HepG2 Assay for human Nuclear Receptor Subfamily 1 Group H Member 4 (NR1H4), IR1 submotif (AID 2282946); settings: IR1 reporter transcription, actives raise or lower the signal
# Method in brief: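 HepG2 cells transiently transfected with multiplexed cis-element reporter units read endogenous transcription factor activity. After 24 h compound exposure, reporter mRNA was quantified by RT-PCR, fluorescent labelling, HpaI digestion and capillary electrophoresis; bidirectional fitting versus DMSO baseline.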
# [19] = ATG_GRE_CIS: Attagene CIS-FACTORIAL HepG2 Assay for human Glucocorticoid Response Elements (GRE) (AID 2282947); settings: HepG2 GRE cis-reporter, Attagene multiplex mRNA; AC50: actives raise or lower the signal unless noted; outcome: actives raise or lower the signal unless noted
# Method in brief: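 Reporter transcripts read by RT-PCR with capillary electrophoresis fluorescence after a 24 h chemical exposure of HepG2 cells transiently transfected with multiple cis-element reporter units. Gain or loss fitted against DMSO.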
# [20] = ATG_ISRE_CIS: Attagene CIS-FACTORIAL HepG2 Assay for human Interferon Regulatory Factor 1 (IRF1) binding to an Interferon-Stimulated Response Element (ISRE) (AID 2282948); settings: HepG2 ISRE cis-reporter (Attagene), mRNA transcription readout; actives raise or lower the signal
# Method in brief: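 Uses HepG2 liver cells transfected with cis-regulated reporters and measures mRNA 24 h post-dosing through RT-PCR, primer-extension labelling and capillary electrophoresis, with DMSO as negative control.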
# Bile acid receptor (Homo sapiens), sequence (Q96RI1 whole entry, looked up): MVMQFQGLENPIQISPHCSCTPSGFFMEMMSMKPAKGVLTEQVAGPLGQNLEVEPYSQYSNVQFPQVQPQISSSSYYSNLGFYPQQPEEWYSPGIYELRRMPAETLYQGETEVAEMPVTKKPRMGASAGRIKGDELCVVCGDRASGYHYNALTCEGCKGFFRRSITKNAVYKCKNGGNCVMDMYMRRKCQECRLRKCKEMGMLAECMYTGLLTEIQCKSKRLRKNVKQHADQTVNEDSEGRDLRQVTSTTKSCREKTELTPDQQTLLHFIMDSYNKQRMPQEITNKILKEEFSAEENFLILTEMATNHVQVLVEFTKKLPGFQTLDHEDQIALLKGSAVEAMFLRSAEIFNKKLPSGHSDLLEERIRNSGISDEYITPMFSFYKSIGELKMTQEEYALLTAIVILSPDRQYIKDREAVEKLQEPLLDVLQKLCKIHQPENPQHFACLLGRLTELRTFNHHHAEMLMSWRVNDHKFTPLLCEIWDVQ
# Hepatocyte nuclear factor 3-beta (Homo sapiens), sequence (Q9Y261 whole entry, looked up): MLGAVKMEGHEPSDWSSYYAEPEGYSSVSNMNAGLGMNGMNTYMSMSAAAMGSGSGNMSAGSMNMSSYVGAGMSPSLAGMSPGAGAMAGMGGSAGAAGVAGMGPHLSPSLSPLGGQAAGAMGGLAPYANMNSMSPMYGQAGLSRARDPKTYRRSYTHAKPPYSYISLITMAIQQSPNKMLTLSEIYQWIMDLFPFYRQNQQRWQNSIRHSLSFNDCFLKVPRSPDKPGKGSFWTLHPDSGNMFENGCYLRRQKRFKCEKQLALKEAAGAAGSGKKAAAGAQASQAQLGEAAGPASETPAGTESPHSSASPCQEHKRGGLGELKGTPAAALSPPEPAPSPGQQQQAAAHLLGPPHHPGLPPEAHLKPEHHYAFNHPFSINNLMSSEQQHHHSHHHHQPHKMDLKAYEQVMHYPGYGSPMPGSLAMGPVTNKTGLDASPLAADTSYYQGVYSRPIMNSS
# Aryl hydrocarbon receptor (Homo sapiens), sequence (P35869 whole entry, looked up): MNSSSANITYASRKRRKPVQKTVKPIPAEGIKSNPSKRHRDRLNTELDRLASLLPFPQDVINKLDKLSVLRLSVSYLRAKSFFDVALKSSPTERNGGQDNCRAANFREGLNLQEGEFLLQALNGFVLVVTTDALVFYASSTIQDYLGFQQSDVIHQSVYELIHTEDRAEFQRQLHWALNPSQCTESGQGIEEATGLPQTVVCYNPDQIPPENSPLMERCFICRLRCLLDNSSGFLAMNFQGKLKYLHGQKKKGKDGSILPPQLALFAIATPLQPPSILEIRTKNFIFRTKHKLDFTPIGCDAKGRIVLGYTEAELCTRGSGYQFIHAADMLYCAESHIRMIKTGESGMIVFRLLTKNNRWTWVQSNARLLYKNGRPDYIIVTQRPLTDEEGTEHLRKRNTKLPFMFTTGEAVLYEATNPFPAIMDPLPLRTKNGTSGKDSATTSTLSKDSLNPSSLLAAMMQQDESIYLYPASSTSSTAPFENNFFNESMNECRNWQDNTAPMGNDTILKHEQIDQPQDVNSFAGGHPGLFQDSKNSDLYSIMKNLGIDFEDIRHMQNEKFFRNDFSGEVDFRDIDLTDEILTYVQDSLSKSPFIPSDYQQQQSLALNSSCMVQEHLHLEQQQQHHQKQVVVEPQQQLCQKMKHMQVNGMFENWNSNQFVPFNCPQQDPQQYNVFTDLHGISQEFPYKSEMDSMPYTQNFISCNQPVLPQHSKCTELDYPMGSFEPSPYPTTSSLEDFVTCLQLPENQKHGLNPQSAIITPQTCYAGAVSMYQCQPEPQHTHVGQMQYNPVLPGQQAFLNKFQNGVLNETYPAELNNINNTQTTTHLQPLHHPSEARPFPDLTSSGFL
# Transcription factor E2F1 (Homo sapiens), sequence (Q01094 whole entry, looked up): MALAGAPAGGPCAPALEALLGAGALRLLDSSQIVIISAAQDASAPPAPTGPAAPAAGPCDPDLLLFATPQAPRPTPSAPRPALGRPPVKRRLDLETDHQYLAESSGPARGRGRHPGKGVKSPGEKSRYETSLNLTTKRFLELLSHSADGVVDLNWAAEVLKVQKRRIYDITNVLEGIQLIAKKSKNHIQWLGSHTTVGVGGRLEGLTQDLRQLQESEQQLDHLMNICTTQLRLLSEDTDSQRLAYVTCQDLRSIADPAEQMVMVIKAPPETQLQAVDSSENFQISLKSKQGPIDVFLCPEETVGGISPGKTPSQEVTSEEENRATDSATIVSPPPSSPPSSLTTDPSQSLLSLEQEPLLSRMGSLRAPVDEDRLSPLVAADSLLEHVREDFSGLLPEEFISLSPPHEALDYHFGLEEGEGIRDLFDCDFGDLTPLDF
# Retinoic acid receptor alpha (Homo sapiens), sequence (P10276 whole entry, looked up): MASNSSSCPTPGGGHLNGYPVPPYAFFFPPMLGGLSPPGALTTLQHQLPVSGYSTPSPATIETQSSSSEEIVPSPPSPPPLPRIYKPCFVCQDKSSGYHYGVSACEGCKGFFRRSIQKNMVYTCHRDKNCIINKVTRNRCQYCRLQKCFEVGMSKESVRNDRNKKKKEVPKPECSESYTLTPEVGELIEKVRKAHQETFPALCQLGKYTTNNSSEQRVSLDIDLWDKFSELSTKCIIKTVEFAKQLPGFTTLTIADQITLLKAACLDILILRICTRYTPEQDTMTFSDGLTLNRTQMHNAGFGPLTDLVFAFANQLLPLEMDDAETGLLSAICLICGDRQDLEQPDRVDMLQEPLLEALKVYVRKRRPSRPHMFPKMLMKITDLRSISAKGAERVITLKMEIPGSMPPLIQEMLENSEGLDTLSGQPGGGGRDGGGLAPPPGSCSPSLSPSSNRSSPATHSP
smiles,measurement,setting,value
O=C(c1cc(O)c(O)c(O)c1)c1ccc(O)c(O)c1O,outcome,[1],inactive
same,AC50,[2],36 µM (active)
same,outcome,[3],inactive
same,outcome,[4],inactive
same,AC50,[5],4.01 µM (active)
same,outcome,[6],inactive
same,outcome,[7],inactive
same,outcome,[8],inactive
same,outcome,[9],inactive
same,outcome,[10],inactive
same,outcome,[11],inactive
same,outcome,[12],inactive
same,outcome,[13],inactive
same,outcome,[14],inactive
same,outcome,[15],inactive
same,outcome,[16],inactive
same,outcome,[17],inactive
same,outcome,[18],inactive
same,outcome,[19],inactive
same,outcome,[20],inactive
Cc1ccccc1C(OCCN(C)C)c1ccccc1 (stereo not drawn),AC50,[1],135 µM (active)
same,outcome,[1],inactive
same,outcome,[2],inactive
same,outcome,[3],inactive
same,outcome,[5],inactive
same,outcome,[6],inactive
same,outcome,[7],inactive
same,outcome,[8],inactive
same,outcome,[9],inactive
same,outcome,[10],inactive
same,outcome,[11],inactive
same,outcome,[12],inactive
same,outcome,[13],inactive
same,outcome,[14],inactive
same,outcome,[15],inactive
same,outcome,[16],inactive
same,outcome,[17],inactive
same,outcome,[18],inactive
same,outcome,[19],inactive
Nc1ccn([C@@H]2O[C@H](CO)[C@@H](O)C2O)c(=O)n1 (stereo partly drawn),outcome,[1],inactive
same,outcome,[2],inactive
same,outcome,[3],inactive
same,outcome,[4],inactive
same,outcome,[5],inactive
same,outcome,[6],inactive
same,outcome,[7],inactive
same,outcome,[8],inactive
same,outcome,[9],inactive
same,outcome,[10],inactive
same,outcome,[11],inactive
same,outcome,[12],inactive
same,outcome,[13],inactive
same,outcome,[14],inactive
same,outcome,[15],inactive
same,outcome,[16],inactive
same,outcome,[17],inactive
same,outcome,[18],inactive
same,outcome,[19],inactive
